Source: PubChem BioAssay (NCATS)
Where “and” joins values, the source holds several entries; their conditions need not be identical. Equal entries are not always repeated. Inconclusive results are not listed. A call without a number means that no potency is given here. The source holds several records for some structures; these can differ, active in one and inactive in another. Values without a mark were called inactive. Calls of active or inactive are those of the source. Calls follow the shape of the dose curve; as a rule, active = well fitted curve in the direction sought with a large enough effect; inconclusive = small, poorly fitted or top-dose-only effect, or another doubt; inactive = no such curve, though single readings can be large; an effect the other way counts as inactive or inconclusive.

Key:
[1] = system: W2; experiment: qHTS profiling for inhibitors of Plasmodium falciparum proliferation (AID 504749); also: nearly all actives have a fitted effect of over 60% in size; also: potency is read from the fitted curve at half-maximal effect; conditions: P. falciparum in erythrocytes, SYBR Green DNA, 72 h; series mostly up to 28.7 µM
How it was run: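 Infected RBCs, 0.3% parasitemia/2.5% Hct final; cpd 72 h, 37 C, 5% CO2; lysis buffer with saponin/triton/SYBR Green I, o/n RT dark; FI 485/535; norm. to artemisinin (0.29 uM) and DMSO.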

[2] = system: CRL-7250; experiment: Cytotoxic Profiling of Annotated Libraries Using Quantitative High-Throughput Screening (AID 1296008); conditions: Five cell lines viability, CellTiter-Glo ATP luminescence, 48-72 h; max response: hits give low values; also: nearly all actives have a fitted effect of over 60% in size; also: potency is read from the fitted curve at half-maximal effect
How it was run: (§1)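 Cytotoxicity was measured as CellTiter-Glo ATP luminescence, read after 10 min at room temperature. Compound treatment of the cells lasted 48 or 72 hr at 37 degrees Celsius in a qHTS format.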

[3] = system: HEK293; experiment: as above; conditions: Five cell lines viability, CellTiter-Glo ATP luminescence, 48-72 h; max response: hits give low values
How it was run: as §1

[4] = system: HaCat; experiment: as above; conditions: Five cell lines viability, CellTiter-Glo ATP luminescence, 48-72 h; max response: hits give low values
How it was run: as §1

[5] = system: KB-3-1; experiment: as above; conditions: Five cell lines viability, CellTiter-Glo ATP luminescence, 48-72 h; max response: hits give low values
How it was run: as §1

[6] = system: NIH3T3; experiment: as above; conditions: Five cell lines viability, CellTiter-Glo ATP luminescence, 48-72 h; max response: hits give low values
How it was run: as §1

[7] = system: HACAT; experiment: qHTS assay to identify novel small-molecules to repurpose for Merkel cell carcinoma treatment (AID 1296009); conditions: MCC and control cell lines, CellTiter-Glo viability, 72 h; at 44.8 µM (top of the series) unless noted; also: nearly all actives have a fitted effect of over 60% in size
How it was run: (§2)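 72 hr, 37 degree celsius; NPC 8-pt / MIPE 11-pt dose response; compound pinned in DMSO; CellTiter-Glo, 10 min RT, luminescence; normalized to no-cell and DMSO controls.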

[8] = system: MCC-13; experiment: as above; conditions: MCC and control cell lines, CellTiter-Glo viability, 72 h; series mostly up to 46 µM
How it was run: as §2

[9] = system: MCC-26; experiment: as above; conditions: MCC and control cell lines, CellTiter-Glo viability, 72 h; series mostly up to 46 µM
How it was run: as §2

[10] = system: MKL-1; experiment: as above; conditions: MCC and control cell lines, CellTiter-Glo viability, 72 h; series mostly up to 46 µM
How it was run: as §2

[11] = system: MKL-2; experiment: as above; conditions: MCC and control cell lines, CellTiter-Glo viability, 72 h; series mostly up to 46 µM
How it was run: as §2

[12] = system: NIH3T3; experiment: as above; conditions: MCC and control cell lines, CellTiter-Glo viability, 72 h; at 44.8 µM (top of the series) unless noted
How it was run: as §2

[13] = system: UISO; experiment: as above; conditions: MCC and control cell lines, CellTiter-Glo viability, 72 h; series mostly up to 46 µM
How it was run: as §2

[14] = system: WaGa; experiment: as above; conditions: MCC and control cell lines, CellTiter-Glo viability, 72 h; series mostly up to 46 µM
How it was run: as §2

[15] = system: C33A; experiment: Primary qHTS to identify gynecologic anti-cancer compounds using libraries of approved drugs and bioactive compounds (AID 1345084); conditions: Gynecologic cancer cell panel viability, ATPlite luminescence, 48 h; series mostly up to 57.5 µM; also: nearly all actives have a fitted effect of over 55% in size; also: potency is read from the fitted curve at half-maximal effect
How it was run: (§3)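 Cells, 1,000 per well, were allowed to settle for 16 h at 37 C before compound addition. Five concentrations were tested for 48 h, and viability was read by ATPlite luminescence after 15 min at room temperature.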

[16] = system: CAOV3; experiment: as above; conditions: Gynecologic cancer cell panel viability, ATPlite luminescence, 48 h; series mostly up to 57.5 µM
How it was run: as §3

[17] = system: CASKI; experiment: as above; conditions: Gynecologic cancer cell panel viability, ATPlite luminescence, 48 h; series mostly up to 57.5 µM
How it was run: as §3

[18] = system: Es-2; experiment: as above; conditions: Gynecologic cancer cell panel viability, ATPlite luminescence, 48 h; series mostly up to 57.5 µM
How it was run: as §3

[19] = system: HeLa; experiment: as above; conditions: Gynecologic cancer cell panel viability, ATPlite luminescence, 48 h; series mostly up to 57.5 µM
How it was run: as §3

[20] = system: HEK293T; experiment: qHTS assay to identify novel small-molecules to repurpose for Merkel cell carcinoma treatment (AID 1296009); conditions: MCC and control cell lines, CellTiter-Glo viability, 72 h; at 44.8 µM (top of the series) unless noted; also: nearly all actives have a fitted effect of over 60% in size
How it was run: as §2

`c1ccc(CN(CC2=NCCN2)c2ccccc2)cc1` was tested, and the Potency [1] was 7.57 µM (active), the max response [2] was 3.95% and 1.52% and the max response [3] was 0.31% and -21.2%. The max response [4] was 4.83%, the outcome [4] was “inactive” and the max response [5] was -11.4% and 8.49%. For the same compound, the max response [6] was 2.96%, the outcome [6] was “inactive” and the outcome [7] was “inactive”. The Potency [8] was “inactive”, the Potency [9] was “inactive” and the Potency [10] was “inactive”. For the same compound, the Potency [11] was “inactive”, the outcome [12] was “inactive” and the Potency [13] was “inactive”. The Potency [14] was “inactive”, the Potency [15] was “inactive” and the Potency [16] was “inactive”. The Potency [17] was “inactive”, the Potency [18] was “inactive” and the Potency [19] was “inactive”.
In the case of `CCOC(CN1CCN(CC(C)C(=O)c2ccccc2)CC1)c1ccccc1` (stereo not drawn), the Potency [1] is reported as 10.7 µM (active), the max response [2] is reported as -5.72% and the max response [3] is reported as -4.15%. The max response [4] was -8.79%, the outcome [4] was “inactive” and the max response [5] was 0.981% and -11.3%. The max response [6] was -6.68%, the outcome [6] was “inactive” and the outcome [7] was “inactive [at 17.4 µM]”. The Potency [8] was “inactive”, the Potency [9] was “inactive” and the Potency [10] was “inactive”. For the same compound, the Potency [11] was “inactive”, the outcome [12] was “inactive” and the Potency [13] was “inactive”. The Potency [14] was “inactive”, the Potency [15] was “inactive” and the Potency [16] was “inactive”. For the same compound, the Potency [17] was “inactive”, the Potency [18] was “inactive” and the Potency [19] was “inactive”.
For `Cn1cc[nH]c1=S`, the max response [2] was 4.5%, the outcome [3] was “inactive” and the outcome [4] was “inactive”. For the same compound, the max response [5] was 10.2%, the outcome [6] was “inactive” and the outcome [7] was “inactive”. For the same compound, the outcome [20] was “inactive”, the Potency [8] was “inactive” and the Potency [9] was “inactive”. The Potency [10] was “inactive”, the Potency [11] was “inactive” and the outcome [12] was “inactive”. For the same compound, the Potency [13] was “inactive”, the Potency [14] was “inactive” and the Potency [15] was “inactive”. For the same compound, the Potency [16] was “inactive”, the Potency [17] was “inactive” and the Potency [18] was “inactive”. The Potency [19] was “inactive”.
With `Cc1cc(N)c2ccccc2[n+]1CCCCCCCCCC[n+]1c(C)cc(N)c2ccccc21` the Potency [1] was 0.102 µM (active), the Potency [2] was 14.6 µM (active) and the Potency [3] was 1.3 µM (active). For the same compound, the max response [4] was -1.45%, the Potency [5] was 9.2 µM (active) and the max response [5] was -23.8%. For the same compound, the max response [6] was -20.7%, the Potency [15] was “inactive” and the Potency [16] was 14.1 µM (active). The Potency [18] was “inactive” and the Potency [19] was “inactive”.
`CN1CCC[C@@H]1Cc1c[nH]c2ccc(CCS(=O)(=O)c3ccccc3)cc12` was tested, and the Potency [1] was 4.78 µM (active), the outcome [2] was “inactive” and the max response [3] was -1.58%. For the same compound, the outcome [3] was “inactive”, the outcome [4] was “inactive” and the max response [5] was -5.28%. For the same compound, the outcome [5] was “inactive”, the max response [6] was -4.41% and the outcome [6] was “inactive”. For the same compound, the outcome [7] was “inactive”, the outcome [20] was “inactive” and the Potency [8] was “inactive”. For the same compound, the Potency [9] was “inactive”, the Potency [10] was “inactive” and the Potency [11] was “inactive”. For the same compound, the outcome [12] was “inactive”, the Potency [13] was “inactive” and the Potency [14] was “inactive”. The Potency [15] was “inactive”, the Potency [16] was “inactive” and the Potency [17] was “inactive”. For the same compound, the Potency [18] was “inactive” and the Potency [19] was “inactive”.
In the case of `Cc1cccc(Nc2cc(Cl)nc(SCC(=O)O)n2)c1C`, the Potency [1] is reported as “inactive”, the max response [2] is reported as 0.443% and 0.95% and the max response [3] is reported as 1.85% and -1.17%. For the same compound, the max response [4] was 1.74%, the outcome [4] was “inactive” and the max response [5] was 6.42% and 8.75%. For the same compound, the max response [6] was -16.8% and 0.675%, the outcome [7] was “inactive” and the Potency [8] was “inactive”. For the same compound, the Potency [9] was “inactive”, the Potency [10] was “inactive” and the Potency [11] was “inactive”. The Potency [13] was “inactive”, the Potency [14] was “inactive” and the Potency [15] was “inactive”. The Potency [16] was “inactive”, the Potency [17] was “inactive” and the Potency [18] was “inactive”. For the same compound, the Potency [19] was “inactive”.
For `OCC(O)CN1CCN(c2ccccc2)CC1` (stereo not drawn), the Potency [1] was “inactive”, the max response [2] was 0.497% and 1.49% and the max response [3] was -1.21%. For the same compound, the outcome [3] was “inactive”, the max response [4] was -30% and the max response [5] was -6.94% and 8%. The max response [6] was -1.52%, the outcome [6] was “inactive” and the outcome [20] was “inactive”. The Potency [8] was “inactive”, the Potency [9] was “inactive” and the Potency [10] was “inactive”. For the same compound, the Potency [11] was “inactive”, the outcome [12] was “inactive” and the Potency [13] was “inactive”. For the same compound, the Potency [14] was “inactive”, the Potency [15] was “inactive” and the Potency [16] was “inactive”. The Potency [17] was “inactive”, the Potency [18] was “inactive” and the Potency [19] was “inactive”.
With `COc1ccc2[nH]c(S(=O)Cc3ncc(C)c(OC)c3C)nc2n1` (stereo not drawn) the Potency [1] was 9.53 µM (active), the outcome [2] was “inactive” and the outcome [3] was “inactive”. For the same compound, the max response [4] was -5.32%, the outcome [4] was “inactive” and the max response [5] was 2.51%. The outcome [5] was “inactive”, the max response [6] was 3.86% and the outcome [6] was “inactive”. For the same compound, the outcome [7] was “inactive”, the outcome [20] was “inactive” and the Potency [8] was “inactive”. For the same compound, the Potency [9] was “inactive”, the Potency [10] was “inactive” and the Potency [11] was “inactive”. For the same compound, the outcome [12] was “inactive”, the Potency [13] was “inactive” and the Potency [15] was “inactive”. The Potency [16] was “inactive”, the Potency [17] was “inactive” and the Potency [18] was “inactive”. For the same compound, the Potency [19] was “inactive”.
In the case of `COC(=O)[C@H]1[C@H]2C[C@@H]3c4[nH]c5cc(OC)ccc5c4CCN3C[C@H]2C[C@@H](OC(=O)COc2ccc(OC)cc2)[C@@H]1OC`, the max response [2] is reported as -0.18%, the outcome [3] is reported as “inactive” and the outcome [4] is reported as “inactive”. For the same compound, the max response [5] was 0.718%, the outcome [6] was “inactive” and the outcome [7] was “inactive”. For the same compound, the outcome [20] was “inactive”, the Potency [8] was “inactive” and the Potency [9] was “inactive”. For the same compound, the Potency [10] was “inactive”, the Potency [11] was “inactive” and the outcome [12] was “inactive”. For the same compound, the Potency [13] was “inactive”, the Potency [14] was “inactive” and the Potency [15] was “inactive”. The Potency [16] was “inactive”, the Potency [17] was “inactive” and the Potency [18] was “inactive”. The Potency [19] was “inactive”.
In the case of `Cn1c(=O)c2c(ncn2CC2OCCO2)n(C)c1=O`, the Potency [1] is reported as “inactive”, the max response [2] is reported as -4.54% and 1.94% and the outcome [3] is reported as “inactive”. The max response [4] was -3.76%, the outcome [4] was “inactive” and the max response [5] was 6.93% and 8.78%. For the same compound, the max response [6] was 0.911%, the outcome [6] was “inactive” and the outcome [7] was “inactive”. For the same compound, the outcome [20] was “inactive”, the Potency [8] was “inactive” and the Potency [9] was “inactive”. The Potency [10] was “inactive”, the Potency [11] was “inactive” and the outcome [12] was “inactive”. For the same compound, the Potency [13] was “inactive”, the Potency [14] was “inactive” and the Potency [15] was “inactive”. For the same compound, the Potency [16] was “inactive”, the Potency [17] was “inactive” and the Potency [18] was “inactive”. For the same compound, the Potency [19] was “inactive”.
